From PubChem BioAssay (NCATS)
“And” between values parts separate entries of the source, which are not always exact repeats. Identical values can stand only once. Inconclusive results are not listed. The source made the active and inactive calls. Unless noted, the call rests on the fitted dose curve; in most records, active means well fitted curve in the direction sought with a large enough effect; inconclusive means small, poorly fitted or top-dose-only effect, or another doubt; inactive means no such curve, though single readings can be large; an effect the other way counts as inactive or inconclusive.

Key:
[1] = qHTS profiling of the MIPE4 collection as inhibitors of Plasmodium falciparum (3D7) proliferation (AID 743344; call rule not given here;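 further: scaled between DMSO vehicle wells and 0.29 µM artemisinin as full inhibition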); settings: P. falciparum 3D7 in erythrocytes, SYBR Green DNA fluorescence, 72 h; at 28.5 µM unless noted
Summary of the method: (§1)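 Erythrocytes infected with P. falciparum (0.3% parasitemia, 2.5% hematocrit) incubated with compounds 72 h at 37 C, 5% CO2. Lysis with saponin/Triton buffer containing SYBR Green I, overnight at room temperature in the dark; DNA fluorescence (485/535 nm) normalised to 0.29 uM artemisinin and DMSO.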

[2] = qHTS profiling of the MIPE4 collection as inhibitors of Plasmodium falciparum (DD2) proliferation (AID 743345; call rule not given here); settings: P. falciparum Dd2 in erythrocytes, SYBR Green DNA, 72 h; at 28.5 µM unless noted
Summary of the method: as §1

[3] = qHTS profiling of the MIPE4 collection as inhibitors of Plasmodium falciparum (DD2) proliferation (Rep 2) (AID 743346; call rule not given here); settings: P. falciparum Dd2 in erythrocytes, SYBR Green DNA, 72 h; at 28.5 µM unless noted
Summary of the method: as §1

[4] = qHTS profiling of the MIPE4 collection as inhibitors of Plasmodium falciparum (HB3) proliferation (AID 743347; call rule not given here;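 further: plate controls were DMSO vehicle wells for no effect and artemisinin wells for full effect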); settings: P. falciparum HB3 in erythrocytes, SYBR Green DNA, 72 h; at 28.5 µM unless noted
Summary of the method: as §1

[5] = High-throughput drug toxicity screening in the BPDCN cell line Gen2.2 (AID 1224824; call rule not given here;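 further: cells exposed to compounds for 48 h before reading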); settings: Gen2.2 BPDCN cells; at 45.8 µM (top of the series) unless noted
Summary of the method: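 Gen2.2 cells (500/well) in phenol red-free RPMI with 10% FBS were exposed to compounds for 48 h at 37 °C, 5% CO2. Viability was read by CellTiter-Glo luminescence and normalized to DMSO (100%) and 9.2 uM bortezomib (0%).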

[6] = High-throughput drug toxicity screening in the BPDCN cell line Cal-1 (AID 1224825; call rule not given here); settings: Cal-1 BPDCN cell viability, qHTS; at 45.8 µM (top of the series) unless noted
Summary of the method: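 Exponentially growing Cal-1 cells, 500 per well in phenol red-free RPMI with 10% FBS, were exposed to compounds for 48 h at 37 °C, 5% CO2. Viability was read by CellTiter-Glo luminescence and normalised to DMSO (100%) and 9.2 uM bortezomib (0%).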

[7] = qHTS assay for measurement of the activity of small molecule inhibitors on Zika virus induced Caspase-3 activity in human iPSC derived neural progenitor cells (hNPCs) (AID 1224857); further: % of control where 0% means no effect; nearly all actives have a fitted effect of over 65% in size
Summary of the method: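 After overnight (16–20 h) culture at 350 cells/well, hNPCs get compound, then ZIKV 2 FFU/cell one hour later. Six hours on, Caspase-Glo 3/7 is added and luminescence measured.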

[8] = qHTS assay for measurement of the activity of small molecule inhibitors on Zika virus induced Caspase-3 activity in human astrocytoma cells (AID 1224859);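 further: plate controls were ZIKV-infected untreated cells for no effect and uninfected cells for full effect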
Summary of the method: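 Inhibition of Zika-induced caspase-3/7 activity: SNB-19 cells, 1 h compound pretreatment, ZIKV 2 FFU/cell for 6 h at 37 C, Caspase-Glo luminescence read-out.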

[9] = qHTS Screen of the MIPE 4.0 Collection Against Ewings Sarcoma (RDES) (AID 1259252); further: nearly all actives have a fitted effect of over 35% in size; further: potency means the concentration at half of the fitted maximal effect
Summary of the method: (§2)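 Measured: ATP luminescence (CellTiter-Glo) 10 min after reagent addition, following 48 h drug treatment. Relative luciferase units converted to percent activity, with no-cell wells as full and DMSO wells as zero inhibition.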

[10] = qHTS Screen of the MIPE 4.0 Collection Against Ewings Sarcoma (TC71) (AID 1259253); further: nearly all actives have a fitted effect of over 40% in size; further: potency means the concentration at half of the fitted maximal effect
Summary of the method: as §2

[11] = qHTS Screen of the MIPE 4.0 Collection Against Ewings Sarcoma (EW8) (AID 1259255); further: nearly all actives have a fitted effect of over 35% in size; further: potency means the concentration at half of the fitted maximal effect;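 on viability: 100% = DMSO-treated cells and 0% = medium-only wells without cells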
Summary of the method: as §2

[12] = qHTS Screen of the MIPE 4.0 Collection Against Ewings Sarcoma (TC32) (AID 1259256); further: nearly all actives have a fitted effect of over 45% in size; further: potency means the concentration at half of the fitted maximal effect
Summary of the method: as §2

[13] = qHTS profiling for inhibitors of Plasmodium falciparum (3D7) proliferation (AID 743322; call rule not given here;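 further: infected erythrocytes exposed to compound for 72 h before lysis; 100% = DMSO vehicle wells and 0% = 0.29 µM artemisinin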); settings: P. falciparum 3D7 proliferation; at 28.7 µM (top of the series)
Summary of the method: as §1

[14] = qHTS profiling for inhibitors of Plasmodium falciparum (DD2) proliferation (AID 743323; call rule not given here); settings: lower = more inhibition; at 28.7 µM (top of the series)
Summary of the method: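 Parasite proliferation measured via DNA-dye fluorescence, as uninfected erythrocytes lack DNA. Cultures at 0.3% parasitemia and 2.5% hematocrit incubated 72 h with compound; signal scaled between vehicle and 0.29 uM artemisinin wells.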

[15] = qHTS profiling for inhibitors of Plasmodium falciparum (HB3) proliferation (AID 743324); settings: Plasmodium falciparum HB3 blood-stage proliferation; at 28.7 µM (top of the series);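 further: 100% = DMSO vehicle wells and 0% = artemisinin-treated control wells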
Summary of the method: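 P. falciparum HB3 grown in erythrocytes (0.3% parasitemia, 2.5% hematocrit final) with compound for 72 h at 37 C, 5% CO2. Parasite DNA detected by SYBR Green after saponin/triton lysis overnight; normalized to 0.29 uM artemisinin and DMSO.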

[16] = Identifying Small Molecule Inhibitors of Pancreatic Cancer Stem Cells (SN12C, Adherent) (AID 1259358);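 further: cell survival measured after 48 h of compound exposure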; further: potency means the concentration at half of the fitted maximal effect
Summary of the method: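 After a 4 h attachment period, compounds were pinned into wells and cultures held 48 h under standard incubator conditions. Viability was then measured as CellTiter-Glo luminescence following 10 min at room temperature.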

[17] = Identifying Small Molecule Inhibitors of Pancreatic Cancer Stem Cells (Panc1, Spheroid) (AID 1259359);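 further: potency means the concentration at half of the fitted maximal effect; compound exposure lasted 48 h before reading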
Summary of the method: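 Adherent (2D) versus sphere (3D) formats; spheres generated 14 d in SCM beforehand. Compound transferred by pin tool after 4 h, 48 h incubation, CellTiter-Glo endpoint.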

CC(C)c1noc(N2CCC(COc3ccc(-c4ccc(S(C)(=O)=O)cc4)nc3)CC2)n1
parasite growth, % of DMSO control [1]: 22.7%
parasite growth remaining, % of DMSO control (lower = more inhibition) [2]: 23.2%
parasite growth, % of control (lower = inhibition) [3]: 49.7%
growth, % of control [4]: 20.9%
cell viability, % of control (lower = more cytotoxic) [5]: 87.9%
viability (% of control) [6]: 68.8%
Potency [7]: inactive
Potency [8]: inactive
Potency [9]: inactive
Potency [10]: inactive
Potency [11]: inactive
Potency [12]: inactive

c1cc(-c2cnn3cc(-c4ccc(OCCN5CCCCC5)cc4)cnc23)ccn1
remaining parasite growth % (stronger effect = lower value) [13]: 6.04%
activity, percent of control [14]: 13.9%
remaining proliferation (% of control), lower = more inhibition [15]: 12%
parasite growth, % of DMSO control [1]: 4.66%
parasite growth remaining, % of DMSO control (lower = more inhibition) [2]: 6.66%
parasite growth, % of control (lower = inhibition) [3]: 10.1%
growth, % of control [4]: 4.45%
cell viability, % of control (lower = more cytotoxic) [5]: 2.64%
viability (% of control) [6]: 3.8%
Potency [7]: inactive
Potency [8]: inactive
Potency [9]: 20.9 µM (active)
Potency [10]: 14.8 µM (active)
Potency [11]: 18.7 µM (active)
Potency [12]: 20.9 µM (active)

Cn1c2cc(S(C)=O)sc2c2cnn(Cc3cccc(N)c3)c(=O)c21 (centres undefined)
remaining parasite growth % (stronger effect = lower value) [13]: 83.6% and 85.6%
activity, percent of control [14]: 95% and 94.7%
remaining proliferation (% of control), lower = more inhibition [15]: 53.2% and 65.3%
parasite growth, % of DMSO control [1]: 190%
parasite growth, % of control (lower = inhibition) [3]: 77%
growth, % of control [4]: 367%
cell viability, % of control (lower = more cytotoxic) [5]: 123%
viability (% of control) [6]: 100%
Potency [7]: inactive
Potency [8]: inactive
Potency [9]: inactive
Potency [10]: inactive
Potency [11]: inactive
Potency [12]: inactive
Potency [16]: inactive

O=C(C=Cc1cccc(S(=O)(=O)Nc2ccccc2)c1)NO
remaining parasite growth % (stronger effect = lower value) [13]: 0.201%
activity, percent of control [14]: 0.981%
remaining proliferation (% of control), lower = more inhibition [15]: 0.6%
parasite growth, % of DMSO control [1]: 4.9% [at 57.5 µM]
parasite growth remaining, % of DMSO control (lower = more inhibition) [2]: 6.53% [at 57.5 µM]
parasite growth, % of control (lower = inhibition) [3]: 18.3% [at 57.5 µM]
growth, % of control [4]: 8.45% [at 57.5 µM]
cell viability, % of control (lower = more cytotoxic) [5]: 8.69% [at 92.2 µM]
viability (% of control) [6]: 3.98% [at 92.2 µM]
Potency [7]: inactive
Potency [8]: inactive
Potency [9]: 2.15 µM (active)
Potency [10]: 2.7 µM (active)
Potency [11]: 1.52 µM (active)
Potency [12]: 1.91 µM (active)
Potency [16]: 20.9 µM (active)

Nc1ccccc1NC(=O)c1ccc(CNC(=O)OCc2cccnc2)cc1
remaining parasite growth % (stronger effect = lower value) [13]: 99.2%
activity, percent of control [14]: 92.8%
parasite growth, % of DMSO control [1]: 25.3%
parasite growth remaining, % of DMSO control (lower = more inhibition) [2]: 31.3%
parasite growth, % of control (lower = inhibition) [3]: 25.4%
growth, % of control [4]: 7.7%
cell viability, % of control (lower = more cytotoxic) [5]: 2.59%
viability (% of control) [6]: 5.69%
Potency [7]: inactive
Potency [8]: inactive
Potency [9]: 9.35 µM (active)
Potency [10]: 2.35 µM (active)
Potency [11]: 2.35 µM (active)
Potency [12]: 1.66 µM (active)
Potency [16]: inactive

CC(C)(C)c1cnc(CSc2cnc(NC(=O)C3CCNCC3)s2)o1
remaining parasite growth % (stronger effect = lower value) [13]: 9.96%
activity, percent of control [14]: 6.95%
remaining proliferation (% of control), lower = more inhibition [15]: 7.19%
parasite growth, % of control (lower = inhibition) [3]: 24.1%
growth, % of control [4]: 12.8%
cell viability, % of control (lower = more cytotoxic) [5]: 1.75%
viability (% of control) [6]: 1.24%
Potency [7]: inactive
Potency [8]: inactive
Potency [9]: 0.132 µM (active)
Potency [10]: 0.187 µM (active)
Potency [11]: 0.148 µM (active)
Potency [12]: 0.148 µM (active)
Potency [17]: 0.418 µM (active)

CC(C)c1cc(-c2n[nH]c(=O)n2-c2ccc3c(ccn3C)c2)c(O)cc1O
parasite growth, % of DMSO control [1]: 5.55%
parasite growth remaining, % of DMSO control (lower = more inhibition) [2]: 8.22%
parasite growth, % of control (lower = inhibition) [3]: 8.97%
growth, % of control [4]: 1.94%
cell viability, % of control (lower = more cytotoxic) [5]: 4.99%
viability (% of control) [6]: 10.7%
Potency [7]: inactive
Potency [8]: inactive
Potency [9]: 0.105 µM (active)
Potency [10]: 0.0662 µM (active)
Potency [11]: 0.0662 µM (active)
Potency [12]: 0.0526 µM (active)
